Among all 5,500 compounds or so, about 2,000 (36%) were called active. Another 18% or so got no clear call; they are omitted. No stated cut-off is given here; in the data, active means normalized growth mostly below about 0.91 (no sharp cut-off); inconclusive means no clear call, values can overlap the other calls; inactive means mostly above about 0.92. The list shows a part of the results.
Experiment: chemical genetic growth profiling, strain panel (AID 1159580);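 further: tested at 20 µM; growth read once vehicle control cultures reached saturation at 30 °C; 1 = growth at the plate median or of vehicle wells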
Settings: S. cerevisiae deletion strains, growth OD

Measured: normalized growth

COc1ccc([C@H]2Oc3c(I)c(OC)cc(OC)c3C[C@@H]2O)cc1OC
inactive: locus YAL021C, strain ccr4, stronger effect = lower value 1.01 | locus YAL026C, strain drs2, stronger effect = lower value 1.01 | locus YAL030W, strain snc1, stronger effect = lower value 1.01 | locus YBL061C, strain skt5, stronger effect = lower value 1.01 | locus YBR009C, strain hhf1, stronger effect = lower value 1.01 | locus YBR021W, strain FUR4, stronger effect = lower value 1 | locus YBR023C, strain chs3, stronger effect = lower value 1.01 | locus YBR171W, strain sec66, stronger effect = lower value 1.01 | locus YBR229C, strain ROT2, stronger effect = lower value 1 | locus YBR231C, strain swc5, stronger effect = lower value 1.01 | locus YBR279W, strain paf1, stronger effect = lower value 1.03 | locus YCL011C, strain gbp2, stronger effect = lower value 1.02 | locus YCL016C, strain dcc1, stronger effect = lower value 1.02 | locus YCL029C, strain bik1, stronger effect = lower value 1.03 | locus YCL061C, strain MRC1, stronger effect = lower value 1.02 | locus YCL069W, strain vba3, stronger effect = lower value 1.02 | locus YCR088W, strain abp1, stronger effect = lower value 1.01 | locus YDL005C, strain med2, stronger effect = lower value 1.01 | locus YDL035C, strain GPR1, stronger effect = lower value 1.07 | locus YDL040C, strain nat1, stronger effect = lower value 1.01 | locus YDL074C, strain BRE1, stronger effect = lower value 1.1 | locus YDL101C, strain DUN1, stronger effect = lower value 1 | locus YDL134C, strain PPH21, stronger effect = lower value 1.03 | locus YDL185W, strain tfp1, stronger effect = lower value 1.03 | locus YDL192W, strain arf1, stronger effect = lower value 1.04 | locus YDR001C, strain nth1, stronger effect = lower value 1.02 | locus YDR069C, strain doa4, stronger effect = lower value 1.01 | locus YDR101C, strain arx1, stronger effect = lower value 1.04 | locus YDR137W, strain rgp1, stronger effect = lower value 0.982 | locus YDR150W, strain NUM1, stronger effect = lower value 1.02 | locus YDR159W, strain sac3, stronger effect = lower value 0.98 | locus YDR162C, strain NBP2, stronger effect = lower value 1.04 | locus YDR195W, strain ref2 1.01 | locus YDR297W, strain sur2, stronger effect = lower value 1.01 | locus YDR318W, strain mcm21, stronger effect = lower value 1.02 | locus YDR334W, strain swr1, stronger effect = lower value 1.02 | locus YDR335W, strain msn5, stronger effect = lower value 1.01 | locus YDR388W, stronger effect = lower value 1.02 | locus YDR392W, strain spt3, stronger effect = lower value 0.895 | locus YDR502C, strain sam2, stronger effect = lower value 1.02 | locus YEL003W, strain gim4, stronger effect = lower value 1.01 | locus YEL037C, strain rad23, stronger effect = lower value 1.01 | locus YEL061C, strain CIN8 (second series), stronger effect = lower value 1.02 | locus YER015W, strain faa2, stronger effect = lower value 1.02 | locus YER016W, strain bim1, stronger effect = lower value 1 | locus YER110C, stronger effect = lower value 1 | locus YER111C, strain swi4, stronger effect = lower value 1.01 | locus YER155C, strain BEM2 (second series), stronger effect = lower value 1 | locus YER155C, strain BEM2, stronger effect = lower value 0.996 | locus YER167W, strain BCK2, stronger effect = lower value 1.01 | locus YFR010W, strain ubp6, stronger effect = lower value 1.01 | locus YGL078C, strain dbp3, stronger effect = lower value 0.999 | locus YGL086W, strain mad1, stronger effect = lower value 0.997 | locus YGL167C, strain pmr1, stronger effect = lower value 1.01 | locus YGL173C, strain kem1, stronger effect = lower value 1.01 | locus YGL227W, strain vid30, stronger effect = lower value 1.02 | locus YGL240W, strain doc1, stronger effect = lower value 1.01 | locus YGL248W, strain PDE1, stronger effect = lower value 1.04 | locus YGL253W, strain hxk2, stronger effect = lower value 1.01 | locus YGR135W, strain pre9, stronger effect = lower value 1.03 | locus YGR252W, strain gcn5, stronger effect = lower value 1.06 | locus YHR013C, strain ard1, stronger effect = lower value 1.02 | locus YHR027C, strain rpn1, stronger effect = lower value 1.01 | locus YHR030C, strain SLT2, stronger effect = lower value 1 | locus YHR079C, strain IRE1 (second series), stronger effect = lower value 1.01 | locus YHR094C, strain hxt1, stronger effect = lower value 1.01 | locus YHR129C, strain ARP1, stronger effect = lower value 1.03 | locus YHR142W, strain chs7, stronger effect = lower value 1.03 | locus YHR200W, strain rpn10, stronger effect = lower value 1.07 | locus YIL066C, strain RNR3, stronger effect = lower value 1.02 | locus YIL073C, strain SPO22, stronger effect = lower value 1.08 | locus YIL125W, strain kgd1, stronger effect = lower value 1.03 | locus YIR030C, strain dcg1, stronger effect = lower value 1.03 | locus YJL092W, strain hpr5, stronger effect = lower value 1.01 | locus YJL095W, strain BCK1 (second series), stronger effect = lower value 1.02 | locus YJL095W, strain BCK1, stronger effect = lower value 1.05 | locus YJL115W, strain asf1, stronger effect = lower value 1.02 | locus YJL129C, strain trk1, stronger effect = lower value 1.02 | locus YJL134W, strain LCB3, stronger effect = lower value 1 | locus YJL154C, strain vps35, stronger effect = lower value 1.01 | locus YJL164C, strain tpk1, stronger effect = lower value 1.01 | locus YJL166W, strain qcr8, stronger effect = lower value 1.01 | locus YJL168C, strain set2, stronger effect = lower value 1.02 | locus YJL187C, strain SWE1 (second series), stronger effect = lower value 1 | locus YJL187C, strain SWE1, stronger effect = lower value 1.01 | locus YJR075W, strain HOC1, stronger effect = lower value 1.03 | locus YKL009W, strain mrt4, stronger effect = lower value 0.912 | locus YKL068W, stronger effect = lower value 0.976 | locus YKL085W, strain MDH1 (second series), stronger effect = lower value 0.971 | locus YKL085W, strain MDH1, stronger effect = lower value 0.971 | locus YKL160W, strain elf1, stronger effect = lower value 1.02 | locus YKR001C, strain vps1, stronger effect = lower value 1.06 | locus YKR026C, strain gcn3, stronger effect = lower value 1 | locus YKR091W, strain srl3, stronger effect = lower value 1.01 | locus YLL001W, strain dnm1, stronger effect = lower value 1.02 | locus YLL026W, stronger effect = lower value 1 | locus YLL041C, strain sdh2, stronger effect = lower value 1.01 | locus YLR027C, strain aat2, stronger effect = lower value 1.01 | locus YLR039C, strain RIC1, stronger effect = lower value 1.2 | locus YLR058C, strain SHM2, stronger effect = lower value 1.02 | locus YLR102C, strain apc9, stronger effect = lower value 1.01 | locus YLR221C, strain rsa3, stronger effect = lower value 1.02 | locus YLR258W, strain gsy2, stronger effect = lower value 1 | locus YLR262C, strain YPT6 (second series), stronger effect = lower value 1.01 | locus YLR268W, strain sec22, stronger effect = lower value 1.05 | locus YLR320W, strain mms22, stronger effect = lower value 1.03 | locus YLR330W, strain CHS5, stronger effect = lower value 1.02 | locus YLR342W, strain FKS1 (second series), stronger effect = lower value 1.06 | locus YLR342W, strain FKS1, stronger effect = lower value 1.01 | locus YLR357W, strain rsc2, stronger effect = lower value 1.03 | locus YLR370C, strain arc18, stronger effect = lower value 1.01 | locus YLR371W, strain rom2, stronger effect = lower value 1.05 | locus YLR384C, strain iki3, stronger effect = lower value 1.01 | locus YLR418C, strain cdc73, stronger effect = lower value 1.05 | locus YML016C, strain PPZ1, stronger effect = lower value 1.01 | locus YML032C, strain rad52, stronger effect = lower value 1.03 | locus YML120C, strain ndi1, stronger effect = lower value 1.01 | locus YML124C, strain tub3, stronger effect = lower value 1.02 | locus YMR058W, strain fet3, stronger effect = lower value 1.01 | locus YMR078C, strain ctf18, stronger effect = lower value 1.01 | locus YMR125W, strain sto1, stronger effect = lower value 1.03 | locus YMR129W, stronger effect = lower value 1.01 | locus YMR205C, strain PFK2, stronger effect = lower value 1.01 | locus YMR223W, strain ubp8, stronger effect = lower value 1.06 | locus YMR231W, strain pep5, stronger effect = lower value 1 | locus YMR263W, strain SAP30, stronger effect = lower value 1.04 | locus YMR307W, strain GAS1, stronger effect = lower value 1.2 | locus YNL067W, strain RPL9B, stronger effect = lower value 1.02 | locus YNL071W, strain lat1, stronger effect = lower value 1.01 | locus YNL128W, strain TEP1, stronger effect = lower value 1.04 | locus YNL209W, strain ssb2, stronger effect = lower value 1.04 | locus YNL233W, strain BNI4, stronger effect = lower value 1.04 | locus YNL248C, strain rpa49, stronger effect = lower value 1.01 | locus YNL250W, strain rad50, stronger effect = lower value 0.961 | locus YNL271C, strain bni1, stronger effect = lower value 1.03 | locus YNL298W, strain CLA4, stronger effect = lower value 0.985 | locus YNL307C, strain MCK1, stronger effect = lower value 1.01 | locus YNL322C, strain KRE1 (second series), stronger effect = lower value 1.01 | locus YNR049C, strain mso1, stronger effect = lower value 1.01 | locus YNR052C, strain pop2, stronger effect = lower value 1.01 | locus YOL006C, strain TOP1, stronger effect = lower value 1.23 | locus YOL012C, strain htz1 0.906 | locus YOL147C, strain pex11, stronger effect = lower value 1.02 | locus YOR001W, strain rrp6, stronger effect = lower value 0.997 | locus YOR061W, strain CKA2, stronger effect = lower value 0.999 | locus YOR069W, strain VPS5, stronger effect = lower value 1.02 | locus YOR070C, strain gyp1, stronger effect = lower value 1.02 | locus YOR080W, strain dia2, stronger effect = lower value 1.01 | locus YOR083W, strain WHI5, stronger effect = lower value 1.03 | locus YOR106W, strain vam3, stronger effect = lower value 1.03 | locus YOR136W, strain idh2, stronger effect = lower value 1.02 | locus YOR144C, strain elg1, stronger effect = lower value 1.04 | locus YOR184W, strain ser1, stronger effect = lower value 1.08 | locus YOR265W, strain rbl2, stronger effect = lower value 1 | locus YOR270C, strain vph1, stronger effect = lower value 1.04 | locus YOR290C, strain snf2, stronger effect = lower value 1.01 | locus YOR316C, strain cot1, stronger effect = lower value 1.04 | locus YPL051W, strain arl3, stronger effect = lower value 0.993 | locus YPL055C, strain LGE1, stronger effect = lower value 1.12 | locus YPL078C, strain atp4, stronger effect = lower value 1.02 | locus YPL106C, strain sse1, stronger effect = lower value 1.01 | locus YPL240C, strain hsp82, stronger effect = lower value 1.01 | locus YPR119W, strain clb2, stronger effect = lower value 1.03 | locus YPR141C, strain kar3, stronger effect = lower value 1.02 | locus YPR163C, strain tif3, stronger effect = lower value 1.02 | locus YPR167C, strain met16, stronger effect = lower value 1.04 | strain wtn01, stronger effect = lower value 1.02

Source: PubChem BioAssay AID1159580 (chemical genetic matrix, 2015)
